Test results: PubChem BioAssay (NCI)
This is part of a sample that, as a whole, favours compounds with a hit. Of some 83,000 tested, about 20% had one in any assay.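 Interpretation: 100, growth as untreated; towards 0, rising growth inhibition; 0, no net growth; 0 to -100, cell death. Compounds scoring below 10 were considered active.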 Unmarked numbers belong to inactive results. Activity calls are given as the source filed them.

Columns and labels:
Experiment in all cases: NCI-60 one-dose screen, 48 h (100 = growth as untreated, 0 = no growth, -100 = all killed)
Conditions in all cases: 10 µM unless noted
[1] = tested on: SR leukemia
[2] = tested on: RPMI-8226 leukemia
[3] = tested on: OVCAR-8 ovarian
[4] = tested on: OVCAR-5 ovarian
[5] = tested on: OVCAR-4 ovarian
[6] = tested on: SK-OV-3 ovarian
[7] = tested on: OVCAR-3 ovarian
[8] = tested on: HS 578T breast
[9] = tested on: NCI/ADR-RES ovarian
[10] = tested on: T-47D breast
[11] = tested on: BT-549 breast
[12] = tested on: MDA-MB-435 melanoma
[13] = tested on: SW-620 colon
[14] = tested on: MCF7 breast
[15] = tested on: HCT-116 colon
[16] = tested on: HCC-2998 colon
[17] = tested on: KM12 colon
[18] = tested on: IGROV1 ovarian

| SMILES | growth [1] | growth [2] | growth [3] | growth [4] | growth [5] | growth [6] | growth [7] | growth [8] | growth [9] | growth [10] | growth [11] | growth [12] | growth [13] | growth [14] | growth [15] | growth [16] | growth [17] | growth [18] |
| --- | --- | --- | --- | --- | --- | --- | --- | --- | --- | --- | --- | --- | --- | --- | --- | --- | --- | --- |
| CC1Cc2ccccc2N1C(=O)c1ccc(C(=O)c2ccccc2)cc1 (stereo not drawn) | 97.6% | 74.3% | 88.4% | 143% | 71.2% | 102% | 78.9% | 96.3% | 61.7% | 91.4% | 84% | 89.1% | 95.1% | 103% | 81.1% | 127% | 101% | – |
| COC(=O)c1cc2c(/C=C3/NC(=S)NC3=O)coc2n1C | 78.3% | 75.8% | 76.3% | 96.7% | 112% | 68.5% | 95.6% | 66.3% | 105% | 80.3% | 72.9% | 94.7% | 96.6% | 81.3% | 96.8% | 103% | 96.5% | – |
| O=c1[nH]c(SCc2ccccc2)nc2nc(Nc3ccc(NC(=S)Nc4ccccc4)cc3)nc(-c3ccc(O)cc3O)c12 | 54.8% | 96.5% | 108% | 87.5% | 100% | 91.4% | 81.1% | 107% | 99.3% | 73.1% | 91.7% | 104% | 96.8% | 99.2% | 102% | 98.6% | 89.4% | – |
| Cc1ccc(S(=O)(=O)NCCN2c3nc4ccccc4cc3Sc3cc4ccccc4nc32)cc1 | 73.7% | 78.7% | 34.1% | 85.6% | 22.9% | 53.3% | 83.7% | 33.4% | 63.1% | 62.5% | 46.2% | 105% | 87.7% | 69% | 70.5% | 86.3% | 165% | – |
| COP(=O)(OC)C(c1ccc(O)cc1)(c1ccc(O)cc1)c1ccc(O)cc1 | 93.4% | 99.3% | 97.2% | 124% | 99.3% | 122% | 81.3% | 98.8% | 92.3% | 104% | 133% | 118% | 97.3% | 109% | 82.7% | 127% | 113% | – |
| Cc1ccc(OCC(=O)Nc2ccc(Oc3ccccc3)cc2)c([N+](=O)[O-])n1 | 82.6% | 50.7% | 79% | 84.4% | 77.4% | 71.9% | 88.7% | 113% | 43.7% | 23.4% | 98.5% | 96.7% | 96.8% | 58.3% | 69.8% | 81.1% | 93.8% | – |
| COc1ccccc1-n1c(-c2ccc(O)cc2C)cn2c3c(=O)[nH]c(=O)n(C)c3nc12 | 90.8% | 93% | 86.3% | 86.9% | 84.4% | 65.8% | – | 50.2% | 108% | 77.3% | 135% | 101% | 94.7% | 91.7% | 97% | 104% | 103% | 21.9% |
| O=C(NC1CCS(=O)(=O)C1)c1ccc(C(=O)c2ccccc2)cc1 (stereo not drawn) | 133% | 72.8% | 70% | 102% | 98.1% | 113% | 121% | 34.5% | 117% | 107% | 121% | 101% | 95.8% | 105% | 104% | 103% | – | – |
| O=C1CNc2cc(Cl)ccc2N1 | 94.7% | 103% | 99.7% | 102% | 115% | 106% | 108% | 97.4% | 108% | 99.5% | 97.7% | 114% | 105% | 102% | 104% | 104% | 103% | – |
| COc1ccc2c(c1)CC/C(=C\c1ccc(OCC(=O)Nc3nc4ccccc4s3)cc1)C2=O | 68.4% | 85.4% | 98.3% | 87.8% | 102% | 104% | 116% | 73.5% | 102% | 88.3% | 83.6% | 100% | 93.9% | 98.4% | 89.1% | 87.6% | 108% | – |
| C/C(=C\CCc1ccoc1)CC/C=C(\C)CCCN1CCSCC1 | 45.6% | 38.2% | 89.8% | 70.1% | 75.3% | 84.6% | 44.4% | 98.1% | 73.8% | 60.9% | 77.7% | 91.1% | 86.1% | 43.2% | 53.8% | 74.6% | 81% | – |
| Cc1nn(-c2nc3ccccc3s2)c(C)c1Oc1ccccc1O | 19.6% | 33.1% | 50.6% | 121% | 74.9% | 75.3% | 75.5% | 39% | 101% | 87.1% | 63% | 72.4% | 47.8% | 81.7% | 27.4% | 250% | – | – |
| COc1cc(-c2nnc(-c3nc(-c4cc(OC)c(OC)c(OC)c4)n4ccccc34)o2)ccc1N | 69.6% | 39.6% | 50.8% | 106% | 76.5% | 96% | 77.6% | 44.2% | 61.3% | 54.5% | 67.1% | 82.5% | 87% | 71.2% | 54.2% | 89.1% | 68.3% | – |
| CC(=O)Nc1ccc(C(=O)COc2ccc(/C=C3\CCc4ccccc4C3=O)cc2)cc1 | 84.4% | 83.3% | 98.8% | 101% | 104% | 117% | 111% | 99% | 96.2% | 91% | 97.1% | 122% | 113% | 122% | 106% | 118% | – | – |
| COc1ccc(C(=O)COc2cccc(/C=C3\COc4ccc5ccccc5c4C3=O)c2)cc1 | 35% | 2.86% (active) | 36.9% | 98.3% | 28.1% | 95.7% | 64% | 88% | 46.5% | 32% | 1.54% (active) | 64.8% | 27.8% | 16.1% | 59.2% | 63.9% | 67.8% | – |
| CCOc1nc(-c2ccco2)n2nc(-c3ccco3)cc2n1 | 123% | 84.4% | 97% | 108% | 87.2% | 110% | 122% | 95.7% | 99.5% | 84% | 119% | 114% | 107% | 39.8% | 108% | 123% | 91.7% | – |
| N/C(=N\c1nc2ccccc2s1)NC(=O)Nc1ccccc1Cl | 9.92% (active) | 10.1% | 15.5% | 32.5% | 69.3% | 31.8% | -14.2% (active) | 30% | 6.38% (active) | 37% | 18.6% | -31.8% (active) | 27.7% | 21.1% | 13% | 14.2% | 12.7% | – |
| CCc1ccc(-c2nc(SCC(=O)NC3CCCCC3)n[nH]2)cc1 | 12.6% | 32.8% | 70% | 94.2% | 72.6% | 84.8% | 64% | 74.6% | 75.4% | 81.7% | 84.6% | 59.2% | 80.5% | 88.8% | 74.2% | 76.3% | 82.2% | – |
